Assay results taken from PubChem BioAssay (NCATS).
Values without a mark were called inactive. Records with an inconclusive call do not appear. Where a call stands in place of a potency, no number is given. The source made the active and inactive calls. The call rests on the fitted dose curve; in most records, active means well fitted curve in the direction sought with a large enough effect; inconclusive means small, poorly fitted or top-dose-only effect, or another doubt; inactive means no such curve, though single readings can be large; an effect the other way counts as inactive or inconclusive.

How the values were obtained:
[1] = target: Phospholipid hydroperoxide glutathione peroxidase GPX4 (Homo sapiens) (UniProt P36969); assay: Primary qHTS Assay for Inhibitors of Recombinant Selenoprotein Glutathione Peroxidase 4 (GPX4) (AID 1845192); further: nearly all actives have a fitted effect of over 65% in size; on activity change, negative = inhibition: series mostly up to about 50 µM
Procedure, shortened: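 GR-coupled readout: 100 nM GR, 1 mM GSH, 0.5 mM NADPH; NADPH fluorescence (ex 340/em 450 nm) read at t=0 and after 15 min RT. GPX4 200 nM, preincubated 30 min with compound; substrate 0.5 mM CHP.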

[2] = target: Luciferin 4-monooxygenase (Photinus pyralis) (UniProt P08659); assay: Primary firefly luciferase (FLuc) qHTS assay for identification of artifact compounds. (AID 1845220); further: nearly all actives have a fitted effect of over 60% in size; on activity change, negative = inhibition: series mostly up to about 54 µM
Procedure, shortened: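 qHTS, 15 min compound preincubation with substrate (10 uM luciferin, 10 uM ATP) at RT, then 10 nM FLuc; 5 min; luminescence; % inhibition vs no-enzyme/DMSO controls, 4-parameter Hill fit.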

[3] = Primary fluorescence-based thiol-reactive (MSTI) qHTS assay for identification of artifact compounds. (AID 1845221); further: nearly all actives have a fitted effect of over 65% in size; further: potency means the concentration at half of the fitted maximal effect;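 on activity change, negative = thiol reactive: series mostly up to about 54 µM; thiol-reactive compounds lower the probe fluorescence signal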
Procedure, shortened: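 Probe: MSTI 4 uM, PBS pH 7.4, 2% DMSO. Incubation 1 h, RT, light-protected. Readout fluorescence 525/598 nm.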

[4] = tested on: Nanoluciferase (engineered Oplophorus gracilirostris luciferase); assay: Primary Nanoluciferase (NLuc) qHTS assay for identification of artifact compounds. (AID 1845222); further: series mostly up to about 54 µM
Procedure, shortened: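 Luminescence read-out of secreted NLuc in S16 cell conditioned medium (1:55); compounds tested with 15 min RT preincubation, then Nano-Glo substrate 1:100, 5 min. % inhibition vs no-enzyme and DMSO controls, 4-parameter Hill fit.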

[5] = Primary redox qHTS assay for identification of artifact compounds. (AID 1845223)
Procedure, shortened: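 Amplex Red (25 uM) and HRP (250 mU/mL) in HBSS, with compounds for 15 min, then 250 uM DTT for 30 min, room temperature, dark. Fluorescence 525/598 nm read; normalized to DMSO and 10 uM DA3003; Hill fit.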

Sequence of Phospholipid hydroperoxide glutathione peroxidase GPX4 (Homo sapiens) (P36969 whole entry, looked up): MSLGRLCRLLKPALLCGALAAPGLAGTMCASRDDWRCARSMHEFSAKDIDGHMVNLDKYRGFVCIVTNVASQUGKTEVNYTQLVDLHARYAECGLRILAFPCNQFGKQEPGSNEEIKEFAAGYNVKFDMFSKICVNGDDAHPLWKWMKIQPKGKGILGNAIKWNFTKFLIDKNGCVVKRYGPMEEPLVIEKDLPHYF

| Compound | Potency [1] | Potency [2] | Potency [3] | Potency [4] | Potency [5] | activity change, negative = inhibition [1] | activity change, negative = inhibition [2] | activity change, negative = thiol reactive [3] | activity, negative = inhibition [4] | redox activity (% of DA3003) [5] |
| --- | --- | --- | --- | --- | --- | --- | --- | --- | --- | --- |
| CC(=O)O[C@]1(C(C)=O)CC[C@H]2[C@@H]3C[C@H](C)C4=CC(=O)C=C[C@]4(C)[C@@]3(F)[C@@H](O)C[C@@]21C | inactive | inactive | inactive | inactive | inactive |  |  |  |  |  |
| Cc1[nH]c2ccccc2c1CCNC(=O)c1ccccc1F | inactive | inactive | 4.23 µM (active) | inactive | inactive |  |  |  |  |  |
| CC(C)(C)c1cc(Br)cc([C@H](CC(=O)O)NC(=O)CNC(=O)c2cc(O)cc(NC3=NCC(O)CN3)c2)c1 (stereo not given in full) | inactive | inactive | inactive | inactive | inactive |  |  |  |  |  |
| Nc1nc2c(ncn2[C@@H]2O[C@@H]3COP(=O)(O)O[C@H]3[C@H]2O)c(=O)[nH]1 | inactive | inactive | inactive | inactive | inactive |  |  |  |  |  |
| CC(C)S(=O)(=O)NC[C@H](C)c1ccc(NC(=O)c2cc(F)cc(F)c2)cc1 | inactive | inactive | inactive | inactive | inactive |  |  |  |  |  |
| C[C@H]1[C@H](O)O[C@@H]2O[C@@]3(C)CC[C@H]4[C@H](C)CC[C@@H]1[C@@]24OO3 | inactive | inactive | inactive | inactive | inactive |  |  |  |  |  |
| Oc1ccc2nc(CN3CCC(Cc4ccccc4F)CC3)[nH]c2c1 | inactive | inactive | inactive | inactive | inactive |  |  |  |  |  |
| O=C1CCC(c2ccccc2)(C2CCN(Cc3ccc(I)cc3)CC2)C(=O)N1 (stereo not given) | inactive | inactive | inactive | inactive | inactive |  |  |  |  |  |
| CC(C)[C@H]1CC[C@@]2(O)COC(=O)[C@H]2[C@@H]1/C=C(\CO)C(=O)O | inactive | inactive | inactive | inactive | inactive |  |  |  |  |  |
| CC(=O)NC1=NN(C(C)=O)C(C)(c2ccccc2)S1 (stereo not given) | inactive | inactive | inactive | inactive | inactive |  |  |  |  |  |
| C[C@@H]1CC[C@@]2(OC1)O[C@H]1C[C@H]3[C@@H]4CC=C5C[C@@H](O)CC[C@]5(C)[C@H]4CC[C@]3(C)[C@H]1[C@@H]2C | inactive | inactive | inactive | inactive | inactive |  |  |  |  |  |
| C[C@@H]1CCC2C(C)(C)[C@H](O)CC[C@]2(C)[C@@]12Cc1c(O)cc3c(c1O2)CN([C@@H](CCC(=O)O)C(=O)O)C3=O (stereo not given in full) | inactive | inactive | inactive | inactive | inactive |  |  |  |  |  |
| OC[C@H]1O[C@@H](Oc2ccccc2)[C@H](O)[C@@H](O)[C@@H]1O | inactive | inactive | 21.2 µM (active) | inactive | inactive |  |  |  |  |  |
| C[C@@H]1C(=O)O[C@H]2[C@@H](O)C34[C@H]5C[C@@H](C(C)(C)C)C36[C@@H](OC(=O)[C@@H]6O)O[C@@]4(C(=O)O5)[C@@]12O (stereo not given in full) | inactive | inactive | inactive | inactive | inactive |  |  |  |  |  |
| CC(C)=C/C=C\[C@H](C)[C@H]1CC[C@]2(C)C[C@@H]3C(C)=CC(=O)C3/C(CO)=C\C[C@@H]12 (stereo not given in full) | inactive | inactive | inactive | inactive | inactive |  |  |  |  |  |
| COC(=O)c1cc(OC)cc(OC)c1C(=O)c1c(OC)cc2c(c1O)C1CCCC(C)(O2)O1 (stereo not given) | inactive | inactive | inactive | inactive | inactive |  |  |  |  |  |
| CC(C)(C)CCN1C[C@@H]2C(CNC(=O)c3cc(Cl)cc(Cl)c3)[C@@H]2C1 (stereo not given in full) | inactive | inactive | inactive | inactive | inactive |  |  |  |  |  |
| NC1(C(=O)NC(CCO)c2ccc(Cl)cc2)CCN(c2ncnc3[nH]ccc23)CC1 (stereo not given) | inactive | inactive | inactive | inactive | inactive |  |  |  |  |  |
| COc1cc2c(cc1O)[C@H](c1ccc(O[C@@H]3O[C@H](CO)[C@@H](O)[C@H](O)[C@H]3O)c(OC)c1)[C@@H](CO)[C@](O)(CO)C2 | inactive | inactive | 5.19 µM (active) | inactive | inactive |  |  |  |  |  |
| Cn1c(=O)n(-c2ccc(C(C)(C)C#N)cc2)c2c3cc(C#Cc4cccnc4)ccc3ncc21 | inactive | inactive | inactive | inactive | inactive |  |  |  |  |  |
| CCC(Nc1ncnc2nc[nH]c12)c1nc2cccc(F)c2c(=O)n1-c1ccccc1 (stereo not given) | inactive | inactive | inactive | inactive | inactive |  |  |  |  |  |
| CC1OC(O[C@H]2CC[C@@]3(C)C(CC[C@]4(C)C3CC=C3C5CC(C)(C)CC[C@]5(C(=O)OC5OC(CO)C(OC6OC(COC7OCC(O)C(O)C7O)C(O)C(O)C6O)C(O)C5O)CC[C@]34C)C2(C)C)C(O)C(O)C1OC1OCC(OC2OCC(O)C(O)C2O)C(O)C1O (stereo not given in full) |  |  |  |  |  | -7.3% [at 9.73 µM] | -3.25% [at 11.6 µM] | 94.7% [at 11.5 µM] | 0% [at 11.6 µM] | 16.2% [at 11.5 µM] |
